BCLXL inh: blocks human Bcl-xL binding to Bim BH3 peptide. AID 2129. 320,000 tested, 0.7% active. inhibition, % at 10.9 µM. GST-Bcl-xL / FITC-Bim BH3 peptide fluorescence polarization. Q07817;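 active = inhibition above the mean of all tested compounds plus 3 SD, cutoff set per campaign, cut at about 30% in these data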;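 note: 0% = DMSO wells and 100% = unlabeled Bim-BH3 peptide competitor; inhibitors lower millipolarization by displacing the labeled peptide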
Bim-Bfl-1: inhibitors of Bim-Bfl-1 interaction, human | Q16548 | Bead-based flow cytometry, Bim-Bfl-1 binding inhibition | inhibition, % at 10 µM | 190,000 tested, 0.12% active | AID 1008;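 note: 0% = wells without compound plus tracer and 100% = blocker peptide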
Target sequence (Q16548 whole entry, looked up): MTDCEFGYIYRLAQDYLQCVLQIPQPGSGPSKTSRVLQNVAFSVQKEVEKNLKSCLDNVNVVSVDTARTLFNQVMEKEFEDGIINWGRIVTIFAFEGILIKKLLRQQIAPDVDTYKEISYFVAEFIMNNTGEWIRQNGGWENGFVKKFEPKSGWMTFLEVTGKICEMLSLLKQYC
Bcl-W Bim block: human Bim-Bcl-W interaction inhibition | Q92843 | bead-based flow cytometry, Bim peptide-Bcl-W binding | inhibition, % at 10 µM | 190,000 tested, 0.02% active | AID 952;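 note: 0% = bound tracer without compound and 100% = peptide blocker; higher means less fluorescent Bim peptide bound to Bcl-W beads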
Bim-Bcl-2: disrupts Bim peptide binding to human Bcl-2 | 190,000 tested, 0.06% active | Bead-based flow cytometry, Bim peptide-Bcl-2 binding | P10415 | inhibition, % at 10 µM; in the data active = inhibition above about 40%;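 note: 0% = no compound wells with probe peptide and 100% = reference peptide inhibitor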
Bcl-XL Bim block: disrupts Bim peptide binding to human Bcl-XL; Q07817; inhibition, % at 10 µM; 190,000 tested, 0.04% active; bead flow cytometry, fluorescence
Bim-Bcl-B: disrupts Bim peptide binding to human Bcl-B; bead-based flow cytometry; inhibition, % at 10 µM; 190,000 tested, 0.073% active; AID 951;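 note: 0% = tracer peptide without compound and 100% = reference inhibitor peptide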
Target sequence (Q9HD36 whole entry, looked up): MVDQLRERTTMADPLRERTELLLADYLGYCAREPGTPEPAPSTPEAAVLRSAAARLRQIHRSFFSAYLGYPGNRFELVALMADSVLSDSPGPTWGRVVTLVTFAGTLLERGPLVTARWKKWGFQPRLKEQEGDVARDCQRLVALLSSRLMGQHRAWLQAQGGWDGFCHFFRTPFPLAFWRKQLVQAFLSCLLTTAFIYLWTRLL
Numbers without * were called inactive; x = not tested or not shown. Hits are enriched below; roughly 0.81% of the tested compounds scored in any of these assays. Cut-off read from the data, not from the text of the source, unless noted: active = inhibition above about 40%.

SMILES	BCLXL inh	Bim-Bfl-1	Bcl-W Bim block	Bim-Bcl-2	Bcl-XL Bim block	Bim-Bcl-B
O=c1[nH]c(O)c(/C=C2\C=Nc3ccc(OCc4ccccc4)cc32)c(=O)[nH]1	167.1*	x	x	x	x	x
CN(C)[C@@H]1C(=O)C(C(N)=O)=C(O)[C@@]2(O)C(=O)C3=C(O)c4c(O)cccc4[C@@](C)(O)C3C[C@@H]12 (stereo partly drawn)	25.2	x	x	x	x	x
COc1cc2c(C(=O)N3CCN(C)CC3)c(C)n(C)c2cc1Br	39.8*	-19.0	-5.0	-12.0	-14.0	-11.0
O=C(O)C1CN2CCC1CC2 (stereo not drawn)	32.6*	-1.0	0.0	-5.0	-1.0	-2.0
COC(=O)C1=C(c2cccc(OCc3ccccc3)c2)C[C@@H]2CC[C@H]1N2C(=O)NCCCOC(C)C	2.9	x	x	x	x	x
CN1C[C@H](CO)C=C2c3cccc4[nH]cc(c34)C[C@H]21	70.0*	4.0	9.0	0.0	6.0	14.0
Cc1cccc(-n2c(-c3cccs3)nc3ccccc3c2=O)c1	2.0	-12.0	-3.0	-4.0	-5.0	-7.0
CN1CCC2(CC1)C(C#N)=C(N)NC(S)=C2C#N	42.1*	36.0	6.0	5.0	1.0	-30.0
O=C(CCC(=O)N1C[C@H]2C[C@@H](C1)c1cccc(=O)n1C2)NCc1ccc(F)cc1	6.1	x	x	x	x	x
COc1ccc(C2CN(C)CC2C(=O)c2ccc(F)cc2)cc1Cl (stereo not drawn)	0.8	59.0*	2.0	81.0*	4.0	77.0*
CCOC(=O)[C@]1(C#N)[C@@H]2C=CC(C(N)=O)=CN2[C@@H](C(N)=O)[C@@H]1c1ccc(F)cc1	22.5	x	x	x	x	x
O=C(c1ccc2nc(-c3ccco3)c(-c3ccco3)nc2c1)N1CCC2(CC1)OCCO2	52.2*	27.0	7.0	8.0	9.0	2.0
O=C(c1cccs1)C1CN2CCC1CC2 (stereo not drawn)	2.0	-13.0	0.0	-14.0	-16.0	-9.0
COC(=O)Cn1cc(C=C2C(=O)NC(=O)NC2=O)c2ccccc21	-4.8	x	x	x	x	x
CCC1(C2=NCCN2)Cc2ccccc2O1 (stereo not drawn)	8.4	x	x	x	x	x
CC(C)[C@H]1C(=O)N2CCC[C@H]2[C@]2(O)O[C@](NC(=O)[C@@H]3C=C4c5cccc6[nH]cc(c56)C[C@H]4N(C)C3)(C(C)C)C(=O)N12	152.7*	30.0	20.0	16.0	10.0	37.0
COc1nc(C)nc(NC(=O)NS(=O)(=O)c2ccccc2Cl)n1	6.0	x	x	x	x	x
O=c1[nH]c(O)c(C=NCCc2ccccc2)c(=O)[nH]1	-1.5	x	x	x	x	x
Cn1cc(C(=O)N2CCOCC2)c2ccccc21	0.0	-5.0	0.0	0.0	-2.0	-5.0
CCn1cc(C=C2C(=O)NC(=O)NC2=O)c2ccccc21	136.0*	x	x	x	x	x
COc1ccc(CCNCC2CCCO2)cc1 (stereo not drawn)	4.0	x	x	x	x	x
O=c1[nH]c(=S)[nH]c(O)c1/C=C1/C=c2ccccc2=N1	67.5*	x	x	x	x	x
CCOc1cccc(OCC)c2c(C)[n+](CC3CCCO3)c(C)c1-2 (stereo not drawn)	52.6*	-3.0	0.0	1.0	-1.0	-3.0
CN(C)[C@@H]1C(=O)C(C(N)=O)=C(O)[C@@]2(O)C(=O)C3=C(O)c4c(O)cccc4[C@@](C)(O)[C@H]3[C@H](O)[C@@H]12	153.4*	16.0	6.0	12.0	0.0	-6.0
Nc1cccc(N=Cc2c(O)n(Cc3ccc(F)cc3)c(=O)[nH]c2=O)c1	66.4*	-21.0	-3.0	-12.0	-6.0	-10.0
SMILES	BCLXL inh	Bim-Bfl-1	Bcl-W Bim block	Bim-Bcl-2	Bcl-XL Bim block	Bim-Bcl-B
O=c1[nH]c(=O)n(Cc2ccc(F)cc2)c(O)c1C=Nc1ccc(Cl)cc1	-5.4	-6.0	-1.0	-4.0	-4.0	-14.0
COC(=O)[C@@]1(C#N)[C@@H]2C=CC(C(C)=O)=CN2[C@@H](C(N)=O)[C@@H]1c1ccc(F)cc1	72.2*	x	x	x	x	x
CC(C)C[C@H]1C(=O)N2CCCC2[C@]2(O)O[C@](NC(=O)[C@@H]3C=C4c5cccc6[nH]cc(c56)CC4N(C)C3)(C(C)C)C(=O)N12 (stereo partly drawn)	152.3*	19.0	10.0	9.0	-1.0	7.0
COc1cc2c(C(=O)O)c(C)n(C)c2cc1Br	2.1	3.0	1.0	0.0	-1.0	5.0
COc1ccc(N2C(=O)/C(=C/C=C/c3ccccc3[N+](=O)[O-])C(=O)NC2=S)cc1	x	30.0	4.0	11.0	0.0	6.0
CC1=C[C@@H]2c3cccc4[nH]cc(c34)C[C@H]2N(C)C1	168.9*	x	x	x	x	x

Screens (PubChem BioAssay)
